Compounds without any hit were thinned out: in the full panel of roughly 83,000, 20% have a hit.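 96-well plates, one dose, 48 hours. Percent growth reported; active if below 10.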 Unmarked numbers belong to inactive results. Calls of active or inactive are those of the source.
Legend:
Test in all cases: NCI-60 one-dose screen, 48 h (100 = growth as untreated, 0 = no growth, -100 = all killed)
Details in all cases: 10 µM unless noted
SR leukemia = system: SR leukemia
RPMI-8226 leukemia = system: RPMI-8226 leukemia
OVCAR-8 ovarian = system: OVCAR-8 ovarian
OVCAR-5 ovarian = system: OVCAR-5 ovarian
SK-OV-3 ovarian = system: SK-OV-3 ovarian
IGROV1 ovarian = system: IGROV1 ovarian
OVCAR-3 ovarian = system: OVCAR-3 ovarian
NCI/ADR-RES ovarian = system: NCI/ADR-RES ovarian
T-47D breast = system: T-47D breast
MDA-MB-435 melanoma = system: MDA-MB-435 melanoma
SW-620 colon = system: SW-620 colon
MCF7 breast = system: MCF7 breast
HCT-116 colon = system: HCT-116 colon
HCC-2998 colon = system: HCC-2998 colon
KM12 colon = system: KM12 colon
HS 578T breast = system: HS 578T breast
BT-549 breast = system: BT-549 breast

SMILES	growth (SR leukemia)	growth (RPMI-8226 leukemia)	growth (OVCAR-8 ovarian)	growth (OVCAR-5 ovarian)	growth (SK-OV-3 ovarian)	growth (IGROV1 ovarian)	growth (OVCAR-3 ovarian)	growth (NCI/ADR-RES ovarian)	growth (T-47D breast)	growth (MDA-MB-435 melanoma)	growth (SW-620 colon)	growth (MCF7 breast)	growth (HCT-116 colon)	growth (HCC-2998 colon)	growth (KM12 colon)	growth (HS 578T breast)	growth (BT-549 breast)
Cc1ccc([N+](=O)[O-])c(C)n1	106%	99.4%	98.4%	83.5%	106%	95%	107%	115%	102%	99.8%	99.5%	96.2%	104%	103%	107%		
CCC1CCC(C)NC1 (centres undefined)	109%	98.6%	102%	107%	111%	110%	104%	101%	106%	104%	96.9%	95%	98.8%	106%	97.6%	95.7%	101%
C=CCc1cc(OC)c(O)c(OC)c1	87.1%	97.6%	103%	96.8%	103%	113%	106%	99.8%	83.7%	108%	114%	96.9%	92.6%	102%	104%	107%	106%
CC1(c2ccccc2)CO1 (centres undefined)	104%	103%	102%	97.5%	107%	100%	114%	113%	109%	113%	108%	103%	101%	111%	108%	97.4%	112%
COc1cccc(N=CNc2cccc(OC)c2)c1	93.6%	92%	104%	103%	103%	96.7%	102%	91.4%	92%	102%	98.5%	92.2%	92.2%	98.9%	87.8%	105%	101%
CN1CCCN(C(c2ccccc2)c2ccc(Br)cc2)CC1 (centres undefined)	4.87% (active)	84.1%	93.9%	92.6%	81.5%	78.6%	69.9%	79.1%	103%	-29.3% (active)	49.6%	37.5%	21.4%	95.9%	63.9%	42.4%	63.3%
CC1CC2C3CCC4=CC(=O)CCC4(C)C3CCC2(C)C1(O)C(=O)CO (centres undefined)	107%	77.1%	105%	104%	102%	117%	132%	114%	103%	115%	113%	99.8%	109%	104%	119%	123%	
CSCCC(NC(=O)C(Cl)Cl)C(=O)O (centres undefined)	91.5%	101%	96.7%	94.7%	85.6%	105%	106%	106%	82.9%		100%	95.3%	91.2%	98.8%	106%	97.8%	102%
COc1cccc(C(=O)O)c1OC	101%	101%	101%	85.9%	91.6%	99.4%	106%	99.4%		90.9%	100%	87.2%	103%	98.6%	101%	88.9%	
Cc1cc(Cc2ccccc2)c(O)c(Cc2ccccc2)c1	91.3%	103%	91.1%	88.2%	102%	90.2%	101%	82.6%	85.3%	98.1%		105%	73.5%	101%	90.5%	106%	84.1%
Cc1ccc(C)c(CCO)c1	110%	138%	98.8%	97%	100%	115%	101%	102%	103%	107%	98.3%	112%	107%	103%	101%	105%	94.3%
CCCc1cccc(CCC)c1NC(=O)Nc1cc(Cl)cc(Cl)c1	108%	96.7%	101%	104%	101%	108%	103%	110%	82.3%	104%	123%	99.1%	91.2%	116%	101%	98.2%	86.6%
CCN(C(=O)Nc1ccccc1Cl)c1ccccc1	81.4%	107%	101%	97.1%	113%	103%	116%	107%		98.3%	108%	100%	112%	111%	105%	102%	106%
c1cc(CNCCNCc2ccncc2)ccn1	130%	97.1%	97%	115%	104%	113%	118%	108%	91.4%	112%	105%	100%	95.2%	102%	108%	113%	117%
O=C1C=CC(=O)C2=C1CCCC2	68.1%	72.4%	95.1%	108%	89.4%	80.5%	89%	94.8%	85.3%	102%		70.6%	91.8%	123%	92.3%		91.6%
COc1ccc(C2CC(c3ccccc3)=Nc3ccccc3S2)cc1 (centres undefined)	49%	82.1%	115%	116%	95.3%	92%	93.3%	94.7%	84.1%	98.8%	98.4%	78.7%	88.7%	111%	87.4%	102%	91.6%
Cc1c(Cl)cccc1NC(=S)NC(=O)c1ccccc1	88.4%	73.6%	92.2%	109%	95.2%	118%	103%	104%	64.8%	101%	106%	53.3%	106%		89.6%	109%	115%
CC1CC(C)S(=O)(=O)C1 (centres undefined)	97.9%	109%	92%	108%	120%	118%	111%	111%	109%	106%	108%	102%	114%	99%	102%	125%	
